Assay results from the supplement of paper PMC10849652.
About 7,900 targets were measured; listed, in parts, are those with a hit and a random draw of the rest. About 0.6% of all pairs of compound and target were hits.

Key:
Assay in all cases: log2 fold change, soluble protein after heating vs DMSO (PISA); higher = thermal stabilisation; K562 cells, 10 uM, 30 min; active = over 0.2 and 3.5 SD of the protein, either way, in both replicates (recomputed)
erlotinib = compound: C#Cc1cccc(Nc2ncnc3cc(OCCOC)c(OCCOC)cc23)c1 [erlotinib]
Summary of the method: (§1)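 K562 cells at 2×10^6 cells/mL were given 10 μM compound for 30 min. Aliquots then went through 3 min of heating across 48°C-58°C, were pooled, and were extracted in PBS with 0.5% NP-40 at 4°C, and the supernatant after 21,000xg for 90 min was quantified by TMTpro 16plex LC-MS/MS with channel sums equalised. Thermal stability relative to control samples, from duplicates, is given as log2 fold change.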

[1] = compound: C/C(=N\NC(=O)C1=CC(=CC=C1)S(=O)(=O)N2CCOCC2)/C3=C(C=CC(=C3)Cl)O
Summary of the method: as §1

[2] = compound: C1=CC(=C(C=C1Cl)C2=NC3=NC=CN=C3C(=N2)NC4=CC=NC=C4)F
Summary of the method: as §1

[3] = compound: C1=CC(=CC=C1C2=NC3=C(N2)C=C(C=C3)C(=O)N)OC4=CC=C(C=C4)Cl
Summary of the method: as §1

[4] = compound: C1=CC2=C(C=CC(=C2)/C=C\3/C(=O)NC(=NCC4=CC=CS4)S3)N=C1
Summary of the method: as §1

[5] = compound: C1=CC2=NC=CN=C2C=C1/C=C/3\C(=O)NC(=O)S3
Summary of the method: as §1

[6] = compound: C1=CC=C(C=C1)C2=NC(=C(N2)C3=CC=NC=C3)C4=CC(=C(C=C4)Cl)O
Summary of the method: as §1

[7] = compound: C1=CC=C2C(=C1)C3=NNC4=CC=CC(=C43)C2=O
Summary of the method: as §1

[8] = compound: C1CCN(C1)C(=O)NC2=CC=CC(=C2)NC3=NC=C(C(=N3)NCCC4=CN=CN4)Br
Summary of the method: as §1

[9] = compound: C1CN(CCC1(CC2=CC=C(C=C2)Cl)N)C3=NC=NC4=C3C=CN4
Summary of the method: as §1

Measured: log2 fold change

POLR3K (UniProt Q9Y2Y1)
Chain of UniProt Q9Y2Y1 (Q9Y2Y1 whole entry, looked up): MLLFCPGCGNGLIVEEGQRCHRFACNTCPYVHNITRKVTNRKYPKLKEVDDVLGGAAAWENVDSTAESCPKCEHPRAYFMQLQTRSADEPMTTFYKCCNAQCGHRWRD
inactive: erlotinib -0.082 | [1] 0.005 | [2] -0.005 | [3] 0.007 | [4] -0.057 | [5] -0.038 | [7] -0.056 | [8] -0.006 | [9] 0.031
active: [6] -0.235

PKN1 isoform 2 (UniProt Q16512)
active: [9] -0.326
inactive: erlotinib 0.018 | [1] 0.088 | [2] 0.064 | [3] 0.055 | [4] 0.059 | [5] 0 | [6] 0.011 | [7] 0 | [8] -0.061

PSMB4 (UniProt P28070)
inactive: erlotinib -0.056 | [1] -0.024 | [2] -0.003 | [3] 0.001 | [4] -0.024 | [5] -0.035 | [6] -0.028 | [7] 0.001 | [8] 0.008 | [9] 0.037

PPP1R35 (UniProt Q8TAP8)
inactive: erlotinib 0.137 | [1] -0.064 | [2] -0.038 | [3] 0.029 | [4] 0.01 | [5] 0.034 | [6] 0.021 | [7] -0.031 | [8] 0.009 | [9] 0.001

PSMD9 (UniProt O00233)
inactive: erlotinib 0.015 | [1] 0.015 | [2] 0.022 | [3] -0.012 | [4] -0.068 | [5] 0.041 | [6] 0.006 | [7] 0.008 | [8] 0.009 | [9] 0.03

PSMC4 (UniProt P43686)
inactive: erlotinib -0.05 | [1] -0.092 | [2] -0.052 | [3] -0.004 | [4] -0.023 | [5] -0.032 | [6] -0.011 | [7] 0.006 | [8] 0.04 | [9] -0.041

PPP1R14A (UniProt Q96A00)
active: [6] 0.341
inactive: erlotinib 0.047 | [1] 0.004 | [2] 0.004 | [3] 0.063 | [4] -0.036 | [5] -0.001 | [7] 0.004 | [8] 0.016 | [9] 0.015

PFDN1 (UniProt O60925)
Chain of UniProt O60925 (O60925 whole entry, looked up): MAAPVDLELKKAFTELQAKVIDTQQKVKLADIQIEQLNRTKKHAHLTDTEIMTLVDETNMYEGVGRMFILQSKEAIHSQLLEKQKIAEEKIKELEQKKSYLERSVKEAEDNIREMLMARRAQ
inactive: erlotinib -0.018 | [1] 0.012 | [2] 0.263 | [3] 0.07 | [4] 0.056 | [5] 0.063 | [6] 0.137 | [7] 0.047 | [8] -0.091 | [9] -0.057

PAK4 (UniProt O96013)
inactive: erlotinib 0.155 | [1] -0.066 | [2] 0.017 | [3] -0.04 | [4] 0.015 | [5] 0.048 | [6] -0.068 | [7] -0.013 | [8] 0.062 | [9] -0.03

PTPN23 (UniProt Q9H3S7)
Chain of UniProt Q9H3S7 (Q9H3S7 whole entry, looked up): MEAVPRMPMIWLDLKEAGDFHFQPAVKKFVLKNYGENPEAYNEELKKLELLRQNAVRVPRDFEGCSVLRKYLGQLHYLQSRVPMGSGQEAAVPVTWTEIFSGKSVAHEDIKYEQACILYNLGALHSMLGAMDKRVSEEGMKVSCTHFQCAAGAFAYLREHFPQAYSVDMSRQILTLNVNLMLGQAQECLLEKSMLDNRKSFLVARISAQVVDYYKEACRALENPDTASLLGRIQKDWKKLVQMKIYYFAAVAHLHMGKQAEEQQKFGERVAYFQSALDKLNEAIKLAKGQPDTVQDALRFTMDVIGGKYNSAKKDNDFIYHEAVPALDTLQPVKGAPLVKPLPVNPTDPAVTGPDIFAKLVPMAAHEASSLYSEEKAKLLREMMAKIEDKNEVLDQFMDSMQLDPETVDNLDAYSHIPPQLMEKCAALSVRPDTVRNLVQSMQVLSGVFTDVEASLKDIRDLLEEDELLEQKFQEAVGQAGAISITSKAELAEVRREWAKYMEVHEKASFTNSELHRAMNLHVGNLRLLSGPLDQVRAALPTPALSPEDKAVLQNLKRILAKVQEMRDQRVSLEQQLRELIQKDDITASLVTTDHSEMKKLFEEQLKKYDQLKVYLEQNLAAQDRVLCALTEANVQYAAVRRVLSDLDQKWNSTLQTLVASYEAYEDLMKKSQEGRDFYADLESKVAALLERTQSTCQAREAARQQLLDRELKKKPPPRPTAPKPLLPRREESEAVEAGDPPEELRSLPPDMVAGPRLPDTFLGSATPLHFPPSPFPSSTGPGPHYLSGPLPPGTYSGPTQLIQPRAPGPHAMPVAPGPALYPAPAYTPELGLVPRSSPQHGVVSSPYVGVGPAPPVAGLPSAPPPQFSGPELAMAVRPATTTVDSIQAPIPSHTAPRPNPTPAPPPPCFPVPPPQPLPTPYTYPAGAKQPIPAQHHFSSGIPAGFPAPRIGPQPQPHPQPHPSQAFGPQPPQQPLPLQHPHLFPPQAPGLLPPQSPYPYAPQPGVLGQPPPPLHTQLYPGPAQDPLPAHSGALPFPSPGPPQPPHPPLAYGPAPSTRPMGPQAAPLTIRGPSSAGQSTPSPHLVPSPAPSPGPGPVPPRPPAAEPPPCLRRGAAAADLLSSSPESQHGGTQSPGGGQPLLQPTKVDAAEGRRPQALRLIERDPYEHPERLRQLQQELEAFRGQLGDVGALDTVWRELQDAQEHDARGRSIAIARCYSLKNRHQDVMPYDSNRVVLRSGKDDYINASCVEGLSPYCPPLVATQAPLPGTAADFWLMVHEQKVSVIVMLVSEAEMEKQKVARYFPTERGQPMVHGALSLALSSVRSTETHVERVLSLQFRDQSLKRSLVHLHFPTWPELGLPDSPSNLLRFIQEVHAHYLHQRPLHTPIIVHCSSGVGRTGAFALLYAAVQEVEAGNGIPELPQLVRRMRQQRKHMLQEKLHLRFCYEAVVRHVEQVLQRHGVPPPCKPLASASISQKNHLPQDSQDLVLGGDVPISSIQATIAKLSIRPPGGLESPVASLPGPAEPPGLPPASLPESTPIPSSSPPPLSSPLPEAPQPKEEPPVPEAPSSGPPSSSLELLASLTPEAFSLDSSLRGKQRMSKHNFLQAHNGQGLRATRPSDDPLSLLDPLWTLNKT
inactive: erlotinib 0.092 | [1] 0.158 | [2] -0.007 | [3] -0.048 | [4] 0.041 | [5] 0.018 | [6] 0 | [7] 0.006 | [8] -0.048 | [9] -0.029

PTGES3 (UniProt Q15185)
Chain of UniProt Q15185 (Q15185 whole entry, looked up): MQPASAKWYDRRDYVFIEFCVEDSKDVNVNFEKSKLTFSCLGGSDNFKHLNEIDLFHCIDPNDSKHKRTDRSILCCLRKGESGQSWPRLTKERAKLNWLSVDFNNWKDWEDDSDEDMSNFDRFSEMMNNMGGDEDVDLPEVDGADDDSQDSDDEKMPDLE
inactive: erlotinib 0.005 | [1] 0.095 | [2] 0.079 | [3] -0.05 | [4] 0.019 | [5] 0.007 | [6] 0.043 | [7] -0.014 | [8] -0.014 | [9] -0.049

POLR2D (UniProt O15514)
inactive: erlotinib -0.153 | [1] -0.048 | [2] 0.138 | [3] 0.204 | [4] 0.06 | [5] 0.087 | [6] -0.049 | [7] -0.011 | [8] 0.058 | [9] 0.064

POLR3D (UniProt P05423)
Chain of UniProt P05423 (P05423 whole entry, looked up): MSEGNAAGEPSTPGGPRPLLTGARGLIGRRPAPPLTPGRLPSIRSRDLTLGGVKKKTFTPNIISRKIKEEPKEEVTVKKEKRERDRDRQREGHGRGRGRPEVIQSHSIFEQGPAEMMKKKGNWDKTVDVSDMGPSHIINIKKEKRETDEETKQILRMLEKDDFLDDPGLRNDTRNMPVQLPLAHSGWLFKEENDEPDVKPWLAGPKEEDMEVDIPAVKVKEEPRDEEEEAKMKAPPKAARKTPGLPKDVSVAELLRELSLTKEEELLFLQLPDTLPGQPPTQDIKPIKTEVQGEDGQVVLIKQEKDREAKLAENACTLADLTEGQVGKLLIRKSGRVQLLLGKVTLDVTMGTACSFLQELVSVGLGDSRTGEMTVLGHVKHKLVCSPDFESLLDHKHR
active: [1] -0.665 | [4] -0.733
inactive: erlotinib 0.068 | [2] -0.087 | [3] -0.031 | [5] -0.022 | [6] 0.076 | [7] -0.004 | [8] -0.005 | [9] 0.372

POLR2G (UniProt P62487)
inactive: erlotinib -0.041 | [1] -0.011 | [2] -0.001 | [3] 0.025 | [4] -0.078 | [5] 0.044 | [6] 0.063 | [7] 0.014 | [8] -0.033 | [9] 0.071

PI4K2A (UniProt Q9BTU6)
Chain of UniProt Q9BTU6 (Q9BTU6 whole entry, looked up): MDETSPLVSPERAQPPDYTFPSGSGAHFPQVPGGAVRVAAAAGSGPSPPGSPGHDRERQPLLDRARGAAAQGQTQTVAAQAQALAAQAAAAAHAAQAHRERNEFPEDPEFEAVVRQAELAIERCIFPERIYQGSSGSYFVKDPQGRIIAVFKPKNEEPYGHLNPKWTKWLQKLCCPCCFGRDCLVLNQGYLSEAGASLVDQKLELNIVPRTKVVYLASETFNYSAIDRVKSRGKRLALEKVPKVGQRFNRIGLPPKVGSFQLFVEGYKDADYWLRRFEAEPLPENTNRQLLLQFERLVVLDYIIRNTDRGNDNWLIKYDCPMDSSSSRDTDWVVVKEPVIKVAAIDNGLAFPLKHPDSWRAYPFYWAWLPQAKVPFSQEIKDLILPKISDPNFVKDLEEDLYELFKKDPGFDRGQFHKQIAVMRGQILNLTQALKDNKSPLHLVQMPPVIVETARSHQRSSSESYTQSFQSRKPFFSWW
inactive: erlotinib -0.037 | [1] -0.01 | [2] 0.01 | [3] 0.019 | [4] 0.021 | [5] 0.071 | [6] -0.029 | [7] 0.01 | [8] -0.002 | [9] 0.046

PIGH (UniProt Q14442)
inactive: erlotinib -0.036 | [1] 0.068 | [2] 0.049 | [3] 0.027 | [4] 0.042 | [5] -0.03 | [6] -0.065 | [7] -0.054 | [8] -0.005 | [9] 0.009

PDE4A (UniProt P27815)
inactive: erlotinib 0.012 | [1] 0.013 | [2] 0.319 | [3] 0.024 | [4] 0.027 | [5] 0.06 | [6] -0.077 | [7] -0.01 | [8] 0.023 | [9] -0.148

PLCG1 isoform 2 (UniProt P19174)
inactive: erlotinib 0.052 | [1] -0.054 | [2] -0.09 | [3] 0.067 | [4] 0.119 | [5] 0.029 | [6] 0.006 | [7] 0.017 | [8] 0.052 | [9] -0.06

PDIK1L (UniProt Q8N165)
inactive: erlotinib -0.075 | [1] 0.083 | [2] -0.031 | [3] -0.052 | [4] 0.034 | [5] 0.115 | [6] -0.034 | [7] 0.197 | [8] 0.023 | [9] -0.007

PPP4R3B (UniProt Q5MIZ7)
inactive: erlotinib 0.022 | [1] 0.023 | [2] 0.013 | [3] -0.023 | [4] 0.083 | [5] 0.028 | [6] -0.023 | [7] -0.019 | [8] -0.003 | [9] -0.027

PPIL2 (UniProt Q13356)
inactive: erlotinib 0.061 | [1] 0.072 | [2] 0.064 | [3] -0.033 | [4] 0.047 | [5] 0.004 | [6] 0.026 | [7] 0.067 | [8] -0.052 | [9] -0.079

PML (UniProt P29590)
inactive: erlotinib 0.045 | [1] -0.073 | [2] 0.015 | [3] -0.022 | [4] -0.043 | [5] 0.071 | [6] 0.033 | [7] 0.007 | [8] 0.002 | [9] -0.005

POLA2 (UniProt Q14181)
inactive: erlotinib 0.042 | [1] 0.086 | [2] 0.021 | [3] -0.033 | [4] 0.048 | [5] 0.048 | [6] -0.044 | [7] -0.013 | [8] -0.063 | [9] -0.004

PRKCA (UniProt P17252)
inactive: erlotinib 0.117 | [1] 0.041 | [2] 0.04 | [3] -0.009 | [4] 0.127 | [5] 0.016 | [6] -0.019 | [7] -0.006 | [8] 0.008 | [9] -0.074

PRPF3 (UniProt O43395)
inactive: erlotinib 0.06 | [1] 0.144 | [2] 0.069 | [3] -0.02 | [4] 0.015 | [5] 0.019 | [6] 0.057 | [7] 0 | [8] -0.07 | [9] 0.053

PHLDB1 isoform 2 (UniProt Q86UU1)
inactive: erlotinib -0.02 | [1] 0.03 | [2] 0.099 | [3] 0.027 | [4] 0.165 | [5] -0.093 | [6] 0.008 | [7] -0.125 | [8] -0.048 | [9] 0.025

PPP6R1 (UniProt Q9UPN7)
Chain of UniProt Q9UPN7 (Q9UPN7 whole entry, looked up): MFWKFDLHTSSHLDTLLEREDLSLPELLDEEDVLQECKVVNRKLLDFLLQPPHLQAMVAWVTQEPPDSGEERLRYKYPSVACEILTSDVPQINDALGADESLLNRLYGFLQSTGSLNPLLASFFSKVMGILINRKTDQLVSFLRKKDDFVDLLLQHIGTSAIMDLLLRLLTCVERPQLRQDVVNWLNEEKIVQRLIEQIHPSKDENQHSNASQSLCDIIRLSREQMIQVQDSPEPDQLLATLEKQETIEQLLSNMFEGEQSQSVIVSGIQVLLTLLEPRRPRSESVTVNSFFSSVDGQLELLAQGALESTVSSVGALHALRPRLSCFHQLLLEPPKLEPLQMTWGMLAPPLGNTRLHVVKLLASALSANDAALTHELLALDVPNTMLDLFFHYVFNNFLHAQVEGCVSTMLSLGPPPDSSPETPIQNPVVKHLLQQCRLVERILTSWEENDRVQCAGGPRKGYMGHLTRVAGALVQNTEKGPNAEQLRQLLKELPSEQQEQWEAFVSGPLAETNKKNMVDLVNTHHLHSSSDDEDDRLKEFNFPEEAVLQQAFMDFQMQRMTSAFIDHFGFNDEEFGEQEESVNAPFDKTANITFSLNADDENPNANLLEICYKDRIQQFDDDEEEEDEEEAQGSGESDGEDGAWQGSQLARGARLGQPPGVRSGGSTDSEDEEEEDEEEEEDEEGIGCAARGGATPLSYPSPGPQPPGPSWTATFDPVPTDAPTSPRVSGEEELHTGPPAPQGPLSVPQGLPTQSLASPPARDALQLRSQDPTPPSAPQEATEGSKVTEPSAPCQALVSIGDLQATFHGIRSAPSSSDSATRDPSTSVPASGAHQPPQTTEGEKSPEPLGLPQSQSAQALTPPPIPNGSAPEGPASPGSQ
inactive: erlotinib -0.022 | [1] -0.017 | [2] 0.013 | [3] -0.004 | [4] 0.025 | [5] 0.012 | [6] -0.022 | [7] -0.039 | [8] -0.014 | [9] 0.033

PLEKHM2 (UniProt Q8IWE5)
inactive: erlotinib 0.228 | [1] 0.07 | [2] 0.034 | [3] -0.03 | [4] 0.075 | [5] 0.069 | [6] 0.082 | [7] -0.065 | [8] -0.005 | [9] -0.066

POM121 (UniProt Q96HA1)
Chain of UniProt Q96HA1 (Q96HA1 whole entry, looked up): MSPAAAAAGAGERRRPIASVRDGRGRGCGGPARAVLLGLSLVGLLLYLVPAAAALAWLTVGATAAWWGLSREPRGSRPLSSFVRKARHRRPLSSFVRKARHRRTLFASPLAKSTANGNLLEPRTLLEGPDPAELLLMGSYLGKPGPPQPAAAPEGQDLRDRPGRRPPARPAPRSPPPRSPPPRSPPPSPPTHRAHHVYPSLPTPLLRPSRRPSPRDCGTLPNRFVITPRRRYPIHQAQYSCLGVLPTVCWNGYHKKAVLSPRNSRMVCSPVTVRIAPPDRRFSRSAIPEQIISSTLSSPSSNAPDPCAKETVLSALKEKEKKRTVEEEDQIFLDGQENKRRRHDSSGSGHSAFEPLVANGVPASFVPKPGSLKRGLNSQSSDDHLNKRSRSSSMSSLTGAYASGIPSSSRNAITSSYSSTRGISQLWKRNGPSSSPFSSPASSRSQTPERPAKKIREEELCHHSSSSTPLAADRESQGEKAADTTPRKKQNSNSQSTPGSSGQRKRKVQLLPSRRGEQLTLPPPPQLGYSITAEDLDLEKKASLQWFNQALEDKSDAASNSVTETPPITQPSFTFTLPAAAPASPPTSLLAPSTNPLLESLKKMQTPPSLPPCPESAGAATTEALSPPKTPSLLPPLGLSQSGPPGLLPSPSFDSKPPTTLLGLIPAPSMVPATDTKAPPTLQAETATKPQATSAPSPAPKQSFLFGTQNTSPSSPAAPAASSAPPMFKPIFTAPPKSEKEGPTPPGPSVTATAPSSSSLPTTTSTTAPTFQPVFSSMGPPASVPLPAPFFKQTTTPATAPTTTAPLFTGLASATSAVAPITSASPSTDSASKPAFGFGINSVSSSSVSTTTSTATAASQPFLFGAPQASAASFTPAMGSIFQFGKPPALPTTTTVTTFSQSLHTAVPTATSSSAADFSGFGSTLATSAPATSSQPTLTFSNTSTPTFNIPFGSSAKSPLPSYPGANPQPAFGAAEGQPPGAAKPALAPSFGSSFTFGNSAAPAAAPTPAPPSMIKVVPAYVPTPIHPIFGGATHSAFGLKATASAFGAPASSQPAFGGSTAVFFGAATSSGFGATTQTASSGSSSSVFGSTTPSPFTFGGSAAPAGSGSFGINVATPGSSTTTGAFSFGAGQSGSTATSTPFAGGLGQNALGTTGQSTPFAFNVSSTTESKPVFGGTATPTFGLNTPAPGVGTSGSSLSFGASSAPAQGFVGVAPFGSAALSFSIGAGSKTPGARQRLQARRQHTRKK
inactive: erlotinib -0.013 | [1] -0.075 | [2] -0.127 | [3] 0.033 | [4] 0.118 | [5] -0.008 | [6] -0.137 | [7] -0.185 | [8] -0.087 | [9] -0.106

POLD3 (UniProt Q15054)
inactive: erlotinib 0.083 | [1] 0.131 | [2] 0.048 | [3] -0.031 | [4] 0.048 | [5] 0.038 | [6] 0.027 | [7] -0.07 | [8] -0.016 | [9] -0.099
